# In the supplement of paper PMC3545927:
# The other results are listed elsewhere or left out. No count for the full screen is at hand.
# B1: HC1674 (peptide)
# chain: CAKEECSQHLAGNASASA
# B2: FS-2849 (peptide)
# chain: CARYKRPGLPAGNASASA
# B3: FS-2112 (peptide)
# chain: CARYKRWRKHAGNASASA
# B4: FS-2848 (peptide)
# chain: CARYKRHFKLAGNASASA
# B5: HC1039 (peptide)
# chain: CALETFWAKHAGNASASA
# B6: HC1846 (peptide)
# chain: CATMPCSGSWAGNASASA
# B7: FS-1455 (peptide)
# chain: CAGCGRICRDAGNASASA
# B8: FS-2648 (peptide)
# chain: CARARRHAADAGNASASA
# B9: FS-2644 (peptide)
# chain: CARARRFAQIAGNASASA
# B10: FS-1683 (peptide)
# chain: CARARRFSGLAGNASASA
# B11: FS-1848 (peptide)
# chain: CARARRPHFDAGNASASA
# B12: FS-2547 (peptide)
# chain: CARARRFCRDAGNASASA
# B13: HC985 (peptide)
# chain: CAMSADLEVVAGNASASA
# B14: HC1592 (peptide)
# chain: CALDCEIYGAAGNASASA
# B15: HC384 (peptide)
# chain: CAFNSSGCPEAGNASASA
# B16: HC1103 (peptide)
# chain: CAAILSPGALAGNASASA
# B17: HC983 (peptide)
# chain: CAIMTCMSADAGNASASA
# B18: HC1401 (peptide)
# chain: CADSHYQDVLAGNASASA
# B19: HC2299 (peptide)
# chain: CADPEVVTSTAGNASASA
# B20: HC2219 (peptide)
# chain: CAEVVTSPWVAGNASASA
# B21: HC2354 (peptide)
# chain: CAEVKCHRPSAGNASASA
# B22: FS-2480 (peptide)
# chain: CARARRHSDGAGNASASA
# B23: HC1285 (peptide)
# chain: CAKVVILDSFAGNASASA
# B24: FS-1353 (peptide)
# chain: CAKVLRSRRSAGNASASA
# B25: FS-932 (peptide)
# chain: CAHPRRSRRSAGNASASA
# B26: HC1122 (peptide)
# chain: CAASRGNHVSAGNASASA
# B27: FS-1614 (peptide)
# chain: CASPRDARRSAGNASASA
# B28: FS-32 (peptide)
# chain: CAIALRLRRSAGNASASA
# B29: DV5 (peptide)
# chain: CAHSRRSRRSAGNASASA
# B30: FS-979 (peptide)
# chain: CAASRVSRRSAGNASASA
# Biological target: furin, P09958
# Sequence (P09958 whole entry): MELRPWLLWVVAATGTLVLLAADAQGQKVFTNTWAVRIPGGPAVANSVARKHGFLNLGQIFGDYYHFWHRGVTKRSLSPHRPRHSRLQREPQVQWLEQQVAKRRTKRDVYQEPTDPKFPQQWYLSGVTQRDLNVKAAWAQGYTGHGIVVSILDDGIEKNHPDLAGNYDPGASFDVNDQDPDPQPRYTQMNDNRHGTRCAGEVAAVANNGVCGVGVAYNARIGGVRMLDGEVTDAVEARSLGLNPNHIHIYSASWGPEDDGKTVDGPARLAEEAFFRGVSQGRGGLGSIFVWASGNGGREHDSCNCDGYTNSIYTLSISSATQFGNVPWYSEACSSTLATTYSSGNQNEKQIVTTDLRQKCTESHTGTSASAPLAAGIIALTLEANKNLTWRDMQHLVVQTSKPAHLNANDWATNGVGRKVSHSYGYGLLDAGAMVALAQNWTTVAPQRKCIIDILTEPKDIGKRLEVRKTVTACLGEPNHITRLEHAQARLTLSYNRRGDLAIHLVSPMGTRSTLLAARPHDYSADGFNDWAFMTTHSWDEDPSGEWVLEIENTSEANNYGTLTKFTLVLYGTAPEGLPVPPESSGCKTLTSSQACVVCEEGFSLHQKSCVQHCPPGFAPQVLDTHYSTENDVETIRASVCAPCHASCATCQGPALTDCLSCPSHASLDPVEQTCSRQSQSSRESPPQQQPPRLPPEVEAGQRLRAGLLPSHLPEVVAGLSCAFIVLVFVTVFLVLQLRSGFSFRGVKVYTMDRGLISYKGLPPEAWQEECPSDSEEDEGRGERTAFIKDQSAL
# Assay: furin cleavage Z-score vs untreated control; higher = more cleavage, active = 3.5 or more, inactive = 1 or less, 8 variable residues between constant flanks
# Summary of the method: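 Purified furin digested bead-held 8-mer peptide–cDNA fusions at 1:10 enzyme:substrate in 0.01 ml of 50 mM HEPES pH 7.5 with CaCl2 and NaCl for 7.5, 15 or 30 min. The cleavage Z-score compares sequencing counts of released DNA with furin-free reactions on a log scale, with lowess adjustment and median absolute deviation scaling.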
Sequence,furin cleavage Z-score (7.5 min),furin cleavage Z-score (15 min),furin cleavage Z-score (30 min)
B1,0.0836 (inactive),-0.555 (inactive),1.98
B2,-0.56 (inactive),0.396 (inactive),1.9
B3,4.44 (active),6.03 (active),5.36 (active)
B4,1.05,2.24,5.27 (active)
B5,-0.932 (inactive),-0.375 (inactive),0.0766 (inactive)
B6,-0.28 (inactive),-1.3 (inactive),-0.468 (inactive)
B7,1.57,3.73 (active),3.06
B8,12.4 (active),14.4 (active),8.89 (active)
B9,1.75,2.84,5.09 (active)
B10,-0.486 (inactive),-0.258 (inactive),0.853 (inactive)
B11,-1.25 (inactive),-0.201 (inactive),0.259 (inactive)
B12,11.3 (active),11.2 (active),8.57 (active)
B13,-0.119 (inactive),0.307 (inactive),-0.651 (inactive)
B14,-0.215 (inactive),-0.505 (inactive),-1.05 (inactive)
B15,-0.864 (inactive),-1.69 (inactive),-0.153 (inactive)
B16,0.122 (inactive),-1.5 (inactive),-0.137 (inactive)
B17,-1.36 (inactive),0.0813 (inactive),-2.62 (inactive)
B18,-0.596 (inactive),-0.846 (inactive),0.188 (inactive)
B19,-0.751 (inactive),-0.261 (inactive),-0.557 (inactive)
B20,-0.287 (inactive),-0.0163 (inactive),0.0529 (inactive)
B21,0.191 (inactive),-0.204 (inactive),1.45
B22,6.39 (active),6.07 (active),5.39 (active)
B23,-0.496 (inactive),-1.22 (inactive),-0.351 (inactive)
B24,3.74 (active),4.72 (active),3.35
B25,8.18 (active),9.38 (active),7.97 (active)
B26,1.32,0.577 (inactive),1.1
B27,-1.33 (inactive),-1.24 (inactive),-1.6 (inactive)
B28,1.01,0.68 (inactive),0.673 (inactive)
B29,12.2 (active),12.3 (active),9.14 (active)
B30,5.49 (active),7.22 (active),5.62 (active)
